Experimental findings from PubChem BioAssay are described below.

Calls of active or inactive are those of the source.

The test system of experiment [1] is Plasmodium falciparum Sir2 (PF13_0152, Sir2A). Briefly: Plasmodium falciparum Sir2A binding compounds – biochemical, small-molecule microarray, 635 nm fluorescence, primary screen (AID 1098).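 Further: score merges spot fluorescence intensity with its signal-to-noise ratio.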 The conditions noted are these: fluorescence 635 nm, higher = more signal.
The nature of experiment [2]: probe aDKK1 binding to arrayed compounds – biochemical, biotinylated probe, 635/667 nm fluorescence, primary screen (AID 1099).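 Further: score merges 667nm spot fluorescence with signal to noise across triplicate slides; reference of the scale not given here.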 The conditions noted are these: small-molecule microarray, higher = more signal.
Experiment [3] is described as follows: probe aCHRDL2 binding to arrayed compounds – biochemical, biotinylated probe, 635/667 nm fluorescence, primary screen (AID 1100). The conditions noted are these: small-molecule microarray, higher = more signal.
Experiment [4] is described as follows: change in splice reporter luminescence, either direction, cell-based, HEK293, spliceosome inhibition project, primary screen (AID 1101).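 Further: HEK293 cells carrying a splicing-competent luciferase reporter gene; test concentration not given here.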 To be noted: HEK293 splicing luciferase reporter, 24 h, higher = more signal, called active from +8 up or from −8 down.
The target of experiment [5] is Fibroblast growth factor 10 (Homo sapiens) (UniProt O15520). Put plainly: compounds binding fibroblast growth factor 10 – biochemical, small-molecule microarray, 635 nm fluorescence, primary screen (AID 1102). To be noted: FGF10 binding, fluorescence 635 nm, higher = more signal.
Chain of Fibroblast growth factor 10 (Homo sapiens) (O15520 whole entry, looked up): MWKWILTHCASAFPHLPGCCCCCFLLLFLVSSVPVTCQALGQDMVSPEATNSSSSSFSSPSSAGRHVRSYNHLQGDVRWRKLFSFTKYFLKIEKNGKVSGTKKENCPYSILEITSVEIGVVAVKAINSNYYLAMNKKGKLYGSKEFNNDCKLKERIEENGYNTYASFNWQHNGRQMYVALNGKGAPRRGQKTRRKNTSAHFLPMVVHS
Experiment [6] relates to glycogen synthase kinase-3 (GSK3A per assay name; protocol says GSK3B). Briefly: compounds binding glycogen synthase kinase-3 – biochemical, small-molecule microarray, 635 nm fluorescence, GSK3A, primary screen (AID 1103). Further: the record names both GSK3A and GSK3B. The conditions noted are these: fluorescence 635 nm, higher = more signal.
Experiment [7] has as its target Epidermal growth factor receptor (Homo sapiens) (UniProt P00533). Briefly: compounds binding epidermal growth factor receptor – biochemical, small-molecule microarray, 635 nm fluorescence, primary screen (AID 1104).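 Further: score merges 667 nm emission intensity with spot signal to noise over triplicate slides.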 The conditions noted are these: EGFR binding, higher = more signal.
Experiment [8] addresses Follistatin-related protein 3 (Homo sapiens) (UniProt O95633). Briefly: compounds binding follistatin-related protein 3 – biochemical, small-molecule microarray, 635 nm fluorescence, primary screen (AID 1105).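 Further: score merges emission near 667 nm and signal to noise per printed spot across three slides.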 The conditions noted are these: FSTL3 binding, higher = more signal.
The target in experiment [9] is Dickkopf-related protein 1 (Homo sapiens) (UniProt O94907). Put plainly: small molecules binding DKK1 protein – biochemical, small-molecule microarray, 635 nm fluorescence scan, primary screen (AID 1106).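 Further: score merges emission near 667 nm with signal to noise over three replicate slides.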 The conditions noted are these: higher = more signal.
Chain of Dickkopf-related protein 1 (Homo sapiens) (O94907 whole entry, looked up): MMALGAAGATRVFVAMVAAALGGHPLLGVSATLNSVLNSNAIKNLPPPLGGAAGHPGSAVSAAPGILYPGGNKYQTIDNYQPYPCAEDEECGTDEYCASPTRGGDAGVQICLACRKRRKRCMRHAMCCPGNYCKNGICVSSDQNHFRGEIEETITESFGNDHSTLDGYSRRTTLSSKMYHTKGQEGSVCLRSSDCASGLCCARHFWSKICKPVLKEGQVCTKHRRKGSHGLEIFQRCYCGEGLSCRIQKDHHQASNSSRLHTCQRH
Experiment [10] relates to Inhibin beta A chain (activin A). Put plainly: small molecules binding activin A – biochemical, small-molecule microarray, 635 nm fluorescence scan, primary screen (AID 1107).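 Further: mouse activin A protein probed at 4.33 µg/mL on printed slides; score merges bound-protein fluorescence near 667 nm with spot signal-to-noise.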 To be noted: INHBA, higher = more signal.

Chain of Epidermal growth factor receptor (Homo sapiens) (P00533 whole entry, looked up): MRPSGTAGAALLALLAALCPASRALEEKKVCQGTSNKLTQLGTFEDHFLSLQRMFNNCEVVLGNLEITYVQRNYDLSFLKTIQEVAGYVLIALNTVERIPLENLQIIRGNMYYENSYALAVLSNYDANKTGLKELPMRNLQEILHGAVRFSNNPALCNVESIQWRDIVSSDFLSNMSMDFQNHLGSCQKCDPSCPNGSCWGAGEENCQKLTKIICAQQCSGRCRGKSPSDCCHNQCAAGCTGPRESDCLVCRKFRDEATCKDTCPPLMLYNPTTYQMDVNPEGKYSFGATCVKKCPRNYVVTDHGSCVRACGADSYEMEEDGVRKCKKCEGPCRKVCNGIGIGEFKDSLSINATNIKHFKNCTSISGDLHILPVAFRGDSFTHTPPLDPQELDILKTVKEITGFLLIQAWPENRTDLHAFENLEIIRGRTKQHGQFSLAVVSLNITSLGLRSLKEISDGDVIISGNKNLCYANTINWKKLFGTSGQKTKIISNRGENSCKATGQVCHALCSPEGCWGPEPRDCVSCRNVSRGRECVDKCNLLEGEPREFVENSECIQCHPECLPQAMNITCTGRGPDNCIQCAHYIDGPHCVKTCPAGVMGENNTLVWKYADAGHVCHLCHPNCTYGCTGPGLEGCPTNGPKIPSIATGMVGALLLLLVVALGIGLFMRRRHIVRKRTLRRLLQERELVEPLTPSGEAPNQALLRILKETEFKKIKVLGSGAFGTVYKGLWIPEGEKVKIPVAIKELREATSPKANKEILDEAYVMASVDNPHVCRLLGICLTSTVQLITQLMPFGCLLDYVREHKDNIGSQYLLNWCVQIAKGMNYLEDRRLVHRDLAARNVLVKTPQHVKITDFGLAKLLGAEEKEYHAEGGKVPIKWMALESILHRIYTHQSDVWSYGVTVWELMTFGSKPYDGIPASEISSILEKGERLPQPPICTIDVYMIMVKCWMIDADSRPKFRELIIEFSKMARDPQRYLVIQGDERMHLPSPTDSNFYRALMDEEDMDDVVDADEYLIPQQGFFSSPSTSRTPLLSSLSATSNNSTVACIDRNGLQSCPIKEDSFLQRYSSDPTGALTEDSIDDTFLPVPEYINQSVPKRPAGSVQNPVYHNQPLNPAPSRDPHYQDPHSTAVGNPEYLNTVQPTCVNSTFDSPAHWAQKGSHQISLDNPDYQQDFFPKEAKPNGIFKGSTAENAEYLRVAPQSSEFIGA
Chain of Follistatin-related protein 3 (Homo sapiens) (O95633 whole entry, looked up): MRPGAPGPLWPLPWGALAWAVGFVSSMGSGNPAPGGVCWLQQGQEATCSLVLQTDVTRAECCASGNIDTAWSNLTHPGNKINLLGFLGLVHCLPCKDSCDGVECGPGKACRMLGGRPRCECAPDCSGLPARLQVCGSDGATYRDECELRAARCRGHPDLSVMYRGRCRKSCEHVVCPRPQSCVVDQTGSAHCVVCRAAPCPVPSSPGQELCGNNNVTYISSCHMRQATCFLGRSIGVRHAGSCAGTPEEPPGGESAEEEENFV

For `COC(=O)[C@H]1N=C(c2ccc(OCCCO)cc2)O[C@H]1c1ccccc1CN=[N+]=[N-]`, the composite z-score in [1] is 0.555; in experiment [2] it was 0.613; in experiment [3], 1.22; in [5], -0.418; in experiment [6], -1.04; in experiment [7], -0.771. Also, the composite z-score in [8] is -0.605; in experiment [9] it was -1.56; in [10], 0.635. Further, the z-score in experiment [4] is -0.0171 (inactive).

For the molecule `COc1ccc([Si](C)(C)[C@@H]2[C@@H](CC(=O)N(CCO)Cc3ccccc3)O[C@]3(C(=O)N(Cc4ccc(N5CCOC5=O)cc4)c4ccccc43)[C@H]2C)cc1`, the composite z-score in experiment [1] turned out to be 0.851; in experiment [2], 0.232; in experiment [3] it was 0.0947; in [5] it was 0.472; in experiment [6], 0.218; in experiment [7], 0.467. The composite z-score in [8] stood at 1.09; in experiment [9], 0.71; in [10], 0.529. Besides, the z-score in [4] is 0.24 (inactive).

In the case of `CC1CC/C=C\[C@H]2OC34C=CCN(c5ccc(Cl)cc5)C(=O)[C@H]3N(C(CO)C(C)C)C(=O)[C@]4(C)C2C(=O)O1` (stereo not given in full), the composite z-score is 1.86 in [1]; -0.0977 in experiment [2]; 0.281 in experiment [3]; -0.0355 in [5]; -0.364 in experiment [6]; -0.799 in [7]. Further, the results for the composite z-score in [8], in [9] and in [10] were -0.786, -0.717 and 0.813, respectively. Besides, in experiment [4], the z-score is 0.323 (inactive).

Regarding `COc1cccc(C[C@H]2C[C@@H](CO[Si](C(C)C)(C(C)C)C(C)C)N3C(=O)[C@]4(C(C)=O)O[C@]23[C@H]2C(=O)N(C)C(=O)[C@H]24)c1`, the composite z-score in experiment [1] is 0.817; in experiment [2] it was -0.0616; in [3], -0.463; in experiment [5] it was 0.759; in experiment [6] it was 1.02; in experiment [7] it was 0.468. Moreover, the composite z-score was 1.09 in [8], 0.53 in experiment [9] and -0.254 in experiment [10]. In [4], the z-score is -1.29 (inactive).

Consider `O=C1OCCC=C[C@H]2OC34C=CCN(Cn5nnc6ccccc65)C(=O)[C@H]3N(CCCCCO)C(=O)[C@@H]4C12` (stereo not given in full), for which the composite z-score in experiment [1] is 1.18; in experiment [2], -0.181; in [3] it was 0.311; in [5], -0.691; in experiment [6], -0.368; in [7], -0.97. Also, the composite z-score in experiment [8] was -1.09; in [9] it was -0.925; in [10], 0.0469. Besides, the z-score in [4] was 0.227 (inactive).

`C=CC[C@@]1(C(=O)NCCN2CCOCC2)N=C(c2ccc(OCCCO)cc2)O[C@@H]1c1ccccc1`: the composite z-score turned out to be 1.28 in [1]; 0.449 in [2]; 0.853 in [3]; 1.5 in experiment [5]; 1.29 in experiment [6]; 0.802 in experiment [7]. Also, the values for the composite z-score in experiment [8], in experiment [9] and in experiment [10] were 1.22, 0.785 and 0.726, respectively. The z-score in [4] was -0.161 (inactive).

`COCCOC(=O)N1C(=O)[C@@]2(c3ccccc31)[C@H](c1ccccc1OCCO)N1[C@H](c3ccccc3)[C@H](c3ccccc3)OC(=O)[C@H]1[C@@H]2C(=O)N1CCc2cc(OC)c(OC)cc2C1`: the composite z-score in [1] worked out at 1.1; in experiment [2], 0.153; in experiment [3], 0.49; in [5], 0.658; in experiment [6], 1.28; in experiment [7], 0.261. Moreover, the composite z-score in [8] was determined as 0.788; in experiment [9], 0.424; in [10], 0.41. The z-score in experiment [4] was -1.42 (inactive).

Turning to `CCCCCCCCCCC(O)C1C=CC2C(=O)NC(=O)C2N1Nc1ccccn1` (stereo not given), the composite z-score was 1.07 in [1]; 0.482 in experiment [2]; 0.883 in [3]; -0.649 in experiment [5]; -0.811 in experiment [6]; -0.689 in experiment [7]. For the same molecule, the composite z-score in [8] is -0.448; in experiment [9] it was -0.765; in [10], 0.997. The z-score in experiment [4] was 0.447 (inactive).

`COCCOC(=O)N1C(=O)[C@@]2(c3cc(C#CCNC(N)=O)ccc31)[C@H](C(=O)N1CCCCCCC1)[C@H]1C(=O)O[C@H](c3ccccc3)[C@H](c3ccccc3)N1[C@@H]2c1ccc(OCCO)cc1`: the composite z-score came out at 0.918 in [1]; 0.774 in experiment [2]; 0.989 in experiment [3]; 0.544 in [5]; 0.211 in [6]; 0.588 in experiment [7]. Also, the figures for the composite z-score in experiment [8], in [9] and in experiment [10] were 0.762, 0.0313 and 0.999, respectively. In addition, in experiment [4], the z-score was 0.524 (inactive).

Take `O=C(N1CCOCC1)[C@@]1(CCS(=O)(=O)c2ccccc2)COC(c2ccc(OCCCO)cc2)=N1`: the composite z-score in [1] is 0.495; in [2] it was 0.0641; in experiment [3] it was 0.691; in [5] it was 0.94; in experiment [6], 0.443; in [7] it was -0.935. Besides, the values for the composite z-score in [8], in [9] and in experiment [10] were -0.827, -0.899 and -0.704, respectively. Also, in experiment [4], the z-score is 0.122 (inactive).

Regarding `CN(C)C(=O)[C@@]1(CCC(=O)OC(C)(C)C)COC(c2ccc(OCCCO)cc2)=N1`, the composite z-score is 0.999 in experiment [1]; 0.66 in experiment [2]; 0.945 in experiment [3]; 0.625 in experiment [5]; -0.459 in experiment [6]; -0.785 in [7]. In addition, the composite z-score in experiment [8] was -0.326; in experiment [9] it was -1.19; in experiment [10], 0.279. Also, the z-score in experiment [4] was 0.351 (inactive).

For `COCC(=C=CC[C@@H](O)c1ccccc1OCCO)C[C@@H](O)COCc1ccccc1`, the composite z-score in experiment [1] was 0.72; in experiment [2] it was 0.724; in [3], 0.167; in [5], 1.21; in [6], 0.732; in [7], -1.19. Also, the results for the composite z-score in experiment [8], in experiment [9] and in [10] were -0.268, -0.466 and 1.24, respectively. In addition, the z-score in experiment [4] is -1.48 (inactive).

Consider `COCC1=C([C@H](O)CCc2ccccc2)[C@H](CO)[C@@H]2C(=O)N(C)C(=O)[C@@H]2C1`, for which the composite z-score in [1] is -0.129; in experiment [2] it was -0.541; in [3] it was -0.578; in experiment [5], 0.397; in [6], 0.189; in [7], 0.456. Besides, the composite z-score worked out at 0.0826 in [8], 0.408 in experiment [9] and 0.42 in experiment [10]. Also, the z-score in [4] is 0.559 (inactive).

As for `CC(C)c1ccc(NN2C(C(O)c3cccs3)C=CC3C(=O)N(c4ccccc4)C(=O)C32)cc1` (stereo not given), the composite z-score amounted to 1.02 in experiment [1]; 0.0558 in [2]; 0.928 in experiment [3]; 0.461 in experiment [5]; 1.31 in experiment [6]; 0.156 in [7]. For the same molecule, the composite z-score in [8] is 1.21; in experiment [9], -0.054; in experiment [10], 0.975. Besides, in [4], the z-score is 0.356 (inactive).

In the case of `O=C(O)[C@]1(CCS(=O)(=O)c2ccccc2)N=C(c2ccc(OCCCO)cc2)O[C@@H]1c1ccccc1`, the composite z-score in [1] is 0.74; in experiment [2], 1.21; in [3] it was 1.04; in experiment [5], 0.216; in [6], 0.439; in [7] it was -0.422. Further, the composite z-score in experiment [8] was -0.564; in experiment [9] it was -0.402; in [10], 0.849. The z-score in experiment [4] is 0.149 (inactive).

As to `COc1ccccc1CN1C(=O)c2ccccc2[C@@]2(Cc3ccccc3N(C3CC3)C2=O)[C@@H]1c1ccc(CO)cc1`, the composite z-score in experiment [1] is 0.76; in [2], -0.0899; in [3], 0.322; in experiment [5], -0.671; in experiment [6] it was -0.928; in experiment [7] it was -0.724. The values for the composite z-score in experiment [8], in experiment [9] and in experiment [10] were -0.279, -0.535 and 0.52, respectively. For the same molecule, the z-score in experiment [4] is 0.312 (inactive).
